The values that follow come from publication PMC5540273 (PLoS ONE, 2017).

Among the test systems are BLK; BMPR1A; BMPR1B; BMPR2; BMX; BRAF; BRSK1; BRSK2.
What all share (settings): concentration: 1 μM, replicates: in singlicate; n = 1
In a further assay the test system is T1, BIKE.
T1 construct: gene BMP2K

A further assay relates to T2, BRK.
T2 construct: gene PTK6
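Further: KINOMEscan kinase panel screen.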

In the case of `NS(=O)(=O)c1cccc(N/C=C2\C(=O)Nc3ccc(S(=O)(=O)Cc4c(Cl)cccc4Cl)cc32)c1` [GSK398099], the “%Inh” value in the assay with BIKE is on record as 0%; in the assay with BLK, 0%; in the assay on BMPR1A, 0%; in the assay on BMPR1B, 0%; in the assay with BMPR2, 8%; with BMX, 0%. The “%Inh” value with BRAF is listed as 0%; in the assay with BRK, 2%; with BRSK1, 0%; with BRSK2 it was 0%.

With `CSc1ccc(-c2nc3n(c2-c2ccncc2)CCC3)cc1` [SKF-105561], the “%Inh” value came out at 16% with BIKE; 4% in the assay on BLK; 0% in the assay on BMPR1A; 6% in the assay with BMPR1B; 1% with BMPR2; 0% in the assay with BMX. The “%Inh” value is listed as 7% in the assay on BRAF, 1% with BRK, 0% in the assay on BRSK1 and 0% in the assay with BRSK2.

With `Cc1c(Cn2c3ccccc3n3c(=O)cc(N4CCOCC4)nc23)cccc1C(F)(F)F` [GSK2306394], the “%Inh” value is 7% in the assay with BIKE; 34% in the assay with BLK; 0% in the assay on BMPR1A; 0% in the assay with BMPR1B; 0% with BMPR2; 0% in the assay on BMX. In addition, the “%Inh” value in the assay with BRAF is reported as 8%; in the assay with BRK, 3%; with BRSK1 it was 0%; in the assay on BRSK2 it was 0%.

`Cl.Cl.Cl.N#Cc1ccc(CCNc2nccc(-c3cccc(CN4CCNCC4)c3)n2)cc1` [GSK2137462]: the “%Inh” value is given as 25% in the assay with BIKE; 0% in the assay on BLK; 0% in the assay with BMPR1A; 0% in the assay on BMPR1B; 0% with BMPR2; 12% with BMX. The “%Inh” value in the assay with BRAF stood at 0%; in the assay with BRK, 8%; in the assay on BRSK1 it was 0%; in the assay with BRSK2, 2%.

In the case of `CN1c2ccc(-c3ccc(C(N)=O)cc3)cc2-c2[nH]ncc2S1(=O)=O`, the “%Inh” value stood at 9% with BIKE; 6% in the assay on BLK; 0% in the assay with BMPR1A; 0% with BMPR1B; 0% in the assay on BMPR2; 0% in the assay on BMX. Further, the “%Inh” value with BRAF stood at 0%; in the assay on BRK, 0%; with BRSK1, 0%; with BRSK2 it was 6%.

Turning to `CNCc1ccc2nc(NC(=O)c3ccc(C(C)(C)C)cc3)cn2c1`, the “%Inh” value in the assay with BIKE is given as 15%; in the assay with BLK, 0%; with BMPR1A, 17%; in the assay on BMPR1B, 14%; with BMPR2, 19%; with BMX, 0%. Besides, the “%Inh” value was 18% in the assay on BRAF, 2% in the assay with BRK, 9% in the assay on BRSK1 and 0% in the assay on BRSK2.

Turning to `CC(C)c1cc(-c2ccc3c(N)n[nH]c3c2)nc(N)n1` [GSK2250882], the “%Inh” value with BIKE came to 72%; with BLK, 5%; in the assay with BMPR1A, 0%; in the assay on BMPR1B, 0%; in the assay on BMPR2, 4%; in the assay with BMX, 18%. For the same molecule, the “%Inh” value in the assay on BRAF was found to be 0%; in the assay on BRK it was 14%; in the assay on BRSK1 it was 40%; with BRSK2 it was 22%.

`CC(=O)c1c(C)c2cnc(Nc3ccn(C)n3)nc2n(C2CCCC2)c1=O`: the “%Inh” value amounted to 22% with BIKE; 0% in the assay on BLK; 0% with BMPR1A; 0% in the assay with BMPR1B; 0% in the assay with BMPR2; 0% in the assay with BMX. In addition, the “%Inh” value in the assay on BRAF worked out at 3%; in the assay with BRK, 8%; in the assay on BRSK1, 0%; in the assay on BRSK2, 0%.

Regarding `c1ccc(-c2ccnc3[nH]ccc23)cc1` [SB-693578], the “%Inh” value with BIKE is listed as 0%; with BLK, 4%; with BMPR1A, 1%; in the assay with BMPR1B, 0%; in the assay on BMPR2 it was 47%; in the assay on BMX, 0%. Besides, the “%Inh” value in the assay with BRAF was determined as 4%; with BRK, 14%; with BRSK1, 0%; with BRSK2, 100%.

For `Cc1ccc(NC(=O)Nc2ccc(Cl)c(C(F)(F)F)c2)cc1-c1ccc(C(=O)Nc2ccncc2)cc1` [GSK1398470], the “%Inh” value in the assay on BIKE was 8%; with BLK, 7%; in the assay with BMPR1A, 6%; with BMPR1B, 0%; in the assay with BMPR2 it was 0%; in the assay on BMX it was 21%. Further, the “%Inh” value in the assay with BRAF worked out at 73%; with BRK, 29%; in the assay on BRSK1 it was 7%; in the assay on BRSK2, 0%.

Consider `CC(C)c1ccc(O)cc1Nc1ccnc2ccc(C(F)(F)F)cc12` [GW482059], for which the “%Inh” value in the assay with BIKE stood at 13%; with BLK it was 30%; in the assay on BMPR1A, 0%; with BMPR1B it was 0%; with BMPR2, 0%; in the assay on BMX, 0%. Moreover, the “%Inh” value in the assay with BRAF stood at 0%; with BRK it was 0%; in the assay on BRSK1 it was 1%; in the assay with BRSK2 it was 5%.

Consider `O=C(Nc1n[nH]c2nc(-c3cccs3)c(Br)cc12)C1CCCC1` [SB-743341], for which the “%Inh” value is reported as 12% in the assay with BIKE; 0% with BLK; 28% in the assay on BMPR1A; 19% with BMPR1B; 46% in the assay with BMPR2; 14% in the assay with BMX. Moreover, the “%Inh” value in the assay on BRAF is 7%; in the assay on BRK, 12%; in the assay with BRSK1, 63%; with BRSK2 it was 66%.

With `COc1ccc(Nc2nccc(NCCNC(=O)Nc3cc(C)ccc3C)n2)cc1` [GSK1379899], the “%Inh” value in the assay with BIKE is on record as 28%; in the assay with BLK, 36%; in the assay with BMPR1A, 0%; with BMPR1B, 0%; with BMPR2, 0%; in the assay on BMX it was 0%. The “%Inh” value in the assay on BRAF is given as 4%; in the assay with BRK, 0%; in the assay on BRSK1, 4%; in the assay with BRSK2 it was 7%.

With `COc1ccc(CSc2nnc(-c3ccc4c(c3)CCO4)o2)cc1`, the “%Inh” value in the assay on BIKE, with BLK, with BMPR1A, with BMPR1B, in the assay on BMPR2 and in the assay on BMX was 0% throughout. Further, the “%Inh” value with BRAF, in the assay on BRK, in the assay on BRSK1 and in the assay on BRSK2 was 0% in each case.

`COc1ccc(CSc2nnc(-c3ccc4nccn4c3)o2)cc1C(F)(F)F`: the “%Inh” value is reported as 18% in the assay on BIKE; 1% with BLK; 0% in the assay with BMPR1A; 21% in the assay on BMPR1B; 3% in the assay on BMPR2; 0% with BMX. The “%Inh” value is recorded as 9% in the assay with BRAF, 0% with BRK, 14% with BRSK1 and 3% in the assay on BRSK2.

`CS(=O)(=O)Cc1ccc(Nc2nccc(-c3c(-c4cccc(NC(=O)C5CCCCC5)c4)nn4ncccc34)n2)cc1` [GSK350559]: the “%Inh” value with BIKE turned out to be 1%; in the assay on BLK it was 0%; with BMPR1A, 0%; with BMPR1B, 19%; with BMPR2 it was 24%; in the assay with BMX it was 37%. Further, the “%Inh” value with BRAF stood at 20%; with BRK it was 2%; with BRSK1 it was 0%; in the assay on BRSK2, 0%.

For `O=C(Nc1n[nH]c2nc(-c3cccs3)c(Br)cc12)C1CC1` [SB-735297], the “%Inh” value in the assay on BIKE stood at 26%; with BLK it was 0%; in the assay with BMPR1A, 0%; in the assay on BMPR1B, 0%; in the assay on BMPR2, 26%; in the assay with BMX, 9%. Moreover, the “%Inh” value in the assay on BRAF worked out at 0%; with BRK, 0%; in the assay on BRSK1, 66%; with BRSK2, 53%.
